These results are taken from PubChem BioAssay.

Assay [1] deals with Plasmodium falciparum Sir2 (PF13_0152, Sir2A). Kind of assay: Plasmodium falciparum Sir2A binding compounds – biochemical, small-molecule microarray, 635 nm fluorescence, primary screen (AID 1098).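 Further: score merges spot fluorescence intensity with its signal-to-noise ratio.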 The conditions noted are these: fluorescence 635 nm, higher = more signal.
The nature of assay [2]: probe aDKK1 binding to arrayed compounds – biochemical, biotinylated probe, 635/667 nm fluorescence, primary screen (AID 1099).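 Further: score merges 667nm spot fluorescence with signal to noise across triplicate slides.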 Particulars: small-molecule microarray, higher = more signal.
A short description of assay [3]: probe aCHRDL2 binding to arrayed compounds – biochemical, biotinylated probe, 635/667 nm fluorescence, primary screen (AID 1100). The conditions noted are these: small-molecule microarray, higher = more signal.
Assay [4] is described as follows: change in splice reporter luminescence, either direction, cell-based, HEK293, spliceosome inhibition project, primary screen (AID 1101).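 Further: HEK293 cells carrying a splicing-competent luciferase reporter gene; test concentration not given here.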 Particulars: HEK293 splicing luciferase reporter, 24 h, higher = more signal, called active from +8 up or from −8 down.
In assay [5] the target is Fibroblast growth factor 10 (Homo sapiens) (UniProt O15520). In words: compounds binding fibroblast growth factor 10 – biochemical, small-molecule microarray, 635 nm fluorescence, primary screen (AID 1102). Particulars: FGF10 binding, fluorescence 635 nm, higher = more signal.
Assay [6] deals with glycogen synthase kinase-3 (GSK3A per assay name; protocol says GSK3B). Kind of assay: compounds binding glycogen synthase kinase-3 – biochemical, small-molecule microarray, 635 nm fluorescence, GSK3A, primary screen (AID 1103). Further: the record names both GSK3A and GSK3B. Particulars: fluorescence 635 nm, higher = more signal.
Assay [7] concerns the target Epidermal growth factor receptor (Homo sapiens) (UniProt P00533). In words: compounds binding epidermal growth factor receptor – biochemical, small-molecule microarray, 635 nm fluorescence, primary screen (AID 1104).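 Further: score merges 667 nm emission intensity with spot signal to noise over triplicate slides.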 Particulars: EGFR binding, higher = more signal.
The target of assay [8] is Follistatin-related protein 3 (Homo sapiens) (UniProt O95633). Kind of assay: compounds binding follistatin-related protein 3 – biochemical, small-molecule microarray, 635 nm fluorescence, primary screen (AID 1105).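 Further: score merges emission near 667 nm and signal to noise per printed spot across three slides.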 Particulars: FSTL3 binding, higher = more signal.
The target of assay [9] is Dickkopf-related protein 1 (Homo sapiens) (UniProt O94907). In words: small molecules binding DKK1 protein – biochemical, small-molecule microarray, 635 nm fluorescence scan, primary screen (AID 1106).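 Further: score merges emission near 667 nm with signal to noise over three replicate slides.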 Particulars: higher = more signal.
Assay [10] deals with Inhibin beta A chain (activin A). In words: small molecules binding activin A – biochemical, small-molecule microarray, 635 nm fluorescence scan, primary screen (AID 1107).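 Further: mouse activin A protein probed at 4.33 µg/mL on printed slides; score merges bound-protein fluorescence near 667 nm with spot signal-to-noise.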 Particulars: INHBA, higher = more signal.
Assay [11] deals with Human papillomavirus type 1a protein E7 (residues 44-93). In words: small molecules binding HPV E7 44-93 – biochemical, small-molecule microarray, residues 44-93, 635 nm fluorescence, primary screen (AID 1108).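 Further: E7 fragment applied at 1 µg/mL in TBST for 1 h at 4 C; score combines spot fluorescence with its signal to noise ratio.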 Particulars: fluorescence 635 nm, higher = more signal.
Assay [12] can be described thus: hepatitis C replication reporter changes, two-sided – Huh7 cells, luciferase reporter, HCV replication inhibitor project, primary screen (AID 1109).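 Further: huh7 hepatoma cells harbouring a luciferase neomycin HCV replicon reporter; luciferase luminescence as measure of HCV replicon replication; test concentration not given here.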 The conditions noted are these: Huh7 HCV replicon luciferase reporter, 48 h; higher = more signal.
Assay [13] concerns the target Left-right determination factor 2 (Homo sapiens) (UniProt O00292). Kind of assay: small molecules binding LEFTY2 protein – biochemical, small-molecule microarray, 635 nm fluorescence scan, primary screen (AID 1110). Particulars: higher = more signal.
The target in assay [14] is Calmodulin-1 (Homo sapiens) (UniProt P0DP23). In words: small molecules binding calmodulin-1 with EGTA – biochemical, small-molecule microarray, Cy5-labelled CALM1, profiling panel (AID 1111).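 Further: labelled calmodulin applied in Tris saline Tween buffer holding calcium plus EGTA and DTT.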 Particulars: Cy5-CALM1 binding fluorescence, higher = more signal.
Assay [15] has the same target. In words: small molecules binding Ca-loaded calmodulin-1 – biochemical, small-molecule microarray, Cy5-labelled CALM1, plus calcium, artefact control for SMM control-protein annotation, profiling panel (AID 1112).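 Further: score merges spot fluorescence with signal to noise from triplicate slides.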 The conditions noted are these: Cy5-CALM1 binding fluorescence, higher = more signal.
The nature of assay [16]: probe aWnt5a binding to arrayed compounds – biochemical, biotinylated probe, 635/667 nm fluorescence, primary screen (AID 1113).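 Further: score merges 667 nm fluorescence intensity with signal-to-noise per printed feature.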 Particulars: small-molecule microarray, higher = more signal.
The nature of assay [17]: probe aShh binding to arrayed compounds – biochemical, biotinylated probe, 635/667 nm fluorescence, primary screen (AID 1114).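 Further: probe is biotin-labelled aShh protein from a stem cell growth factor screen; measures binding of labelled protein to compounds printed on the slide; score merges feature fluorescence at 667 nm with signal-to-noise.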 The conditions noted are these: small-molecule microarray, higher = more signal.
Assay [18] is described as follows: probe aNog binding to arrayed compounds – biochemical, biotinylated probe, 635/667 nm fluorescence, primary screen (AID 1115).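 Further: probe is biotinylated aNog protein used at 0.15 µg/mL for 1 h at 4 C; z-score combines 667 nm fluorescence of each spot with its signal to noise.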 The conditions noted are these: small-molecule microarray, higher = more signal.
Assay [19] deals with Torsin-1A-interacting protein 1 (Homo sapiens) (UniProt Q5JTV8). In words: compound microarray binding of lysate hLAP1 – cell lysate, small-molecule microarray, COS7 lysate, 635/667 nm fluorescence, primary screen (AID 1116). Particulars: 635 nm fluorescence, higher = more signal.
Assay [20] addresses Alpha-bungarotoxin (Bungarus multicinctus) (UniProt P60615). In words: compounds binding labelled alpha-BTX control protein – biochemical, small-molecule microarray, Alexa647 label, 635/667 nm fluorescence, artefact control for SMM control protein annotation, profiling panel (AID 1117). The conditions noted are these: alpha-BTX-A647 binding fluorescence, higher = more signal.

Calls of active or inactive are those of the source.

Epidermal growth factor receptor (Homo sapiens), sequence (P00533 whole entry, looked up): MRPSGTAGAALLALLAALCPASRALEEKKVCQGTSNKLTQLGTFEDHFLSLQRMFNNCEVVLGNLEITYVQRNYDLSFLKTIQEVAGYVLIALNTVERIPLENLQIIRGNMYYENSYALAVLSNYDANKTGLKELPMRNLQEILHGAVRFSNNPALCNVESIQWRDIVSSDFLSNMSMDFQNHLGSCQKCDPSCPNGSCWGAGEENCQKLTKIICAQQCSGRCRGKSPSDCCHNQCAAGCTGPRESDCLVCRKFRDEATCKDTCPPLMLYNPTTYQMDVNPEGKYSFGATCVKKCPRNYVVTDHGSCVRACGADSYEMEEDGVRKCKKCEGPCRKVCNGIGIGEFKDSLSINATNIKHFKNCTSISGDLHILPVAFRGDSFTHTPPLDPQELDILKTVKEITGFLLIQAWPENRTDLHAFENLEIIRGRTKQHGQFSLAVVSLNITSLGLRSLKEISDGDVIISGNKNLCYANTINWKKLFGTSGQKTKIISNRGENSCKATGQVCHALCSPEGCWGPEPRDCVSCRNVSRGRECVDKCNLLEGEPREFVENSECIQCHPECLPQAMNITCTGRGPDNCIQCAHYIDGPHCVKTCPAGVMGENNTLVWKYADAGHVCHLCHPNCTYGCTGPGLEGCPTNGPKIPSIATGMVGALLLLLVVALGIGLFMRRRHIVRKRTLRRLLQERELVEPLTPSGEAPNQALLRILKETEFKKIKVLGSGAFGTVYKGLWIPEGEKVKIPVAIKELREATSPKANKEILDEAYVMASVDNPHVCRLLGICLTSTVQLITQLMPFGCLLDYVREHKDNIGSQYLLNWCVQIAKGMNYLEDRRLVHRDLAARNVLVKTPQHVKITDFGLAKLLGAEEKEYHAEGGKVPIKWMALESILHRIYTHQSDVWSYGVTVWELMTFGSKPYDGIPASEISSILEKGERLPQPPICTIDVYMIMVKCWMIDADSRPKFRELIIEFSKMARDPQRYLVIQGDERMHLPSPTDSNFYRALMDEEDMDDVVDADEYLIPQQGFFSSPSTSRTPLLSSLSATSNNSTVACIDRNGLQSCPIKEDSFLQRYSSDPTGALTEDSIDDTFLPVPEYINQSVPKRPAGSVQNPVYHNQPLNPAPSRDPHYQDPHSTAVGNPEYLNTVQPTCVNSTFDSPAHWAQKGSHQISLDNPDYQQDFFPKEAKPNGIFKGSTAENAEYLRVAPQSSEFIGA
Left-right determination factor 2 (Homo sapiens), sequence (O00292 whole entry, looked up): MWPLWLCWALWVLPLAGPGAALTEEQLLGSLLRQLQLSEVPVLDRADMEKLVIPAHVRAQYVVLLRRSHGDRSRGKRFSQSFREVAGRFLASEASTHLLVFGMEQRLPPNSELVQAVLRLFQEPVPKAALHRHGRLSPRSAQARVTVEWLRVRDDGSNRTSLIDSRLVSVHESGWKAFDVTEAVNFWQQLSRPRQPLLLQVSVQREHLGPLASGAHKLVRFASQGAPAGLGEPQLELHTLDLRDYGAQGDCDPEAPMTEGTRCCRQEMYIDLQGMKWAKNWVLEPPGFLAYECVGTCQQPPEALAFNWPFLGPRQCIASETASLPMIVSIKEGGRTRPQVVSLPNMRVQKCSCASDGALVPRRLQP
Fibroblast growth factor 10 (Homo sapiens), sequence (O15520 whole entry, looked up): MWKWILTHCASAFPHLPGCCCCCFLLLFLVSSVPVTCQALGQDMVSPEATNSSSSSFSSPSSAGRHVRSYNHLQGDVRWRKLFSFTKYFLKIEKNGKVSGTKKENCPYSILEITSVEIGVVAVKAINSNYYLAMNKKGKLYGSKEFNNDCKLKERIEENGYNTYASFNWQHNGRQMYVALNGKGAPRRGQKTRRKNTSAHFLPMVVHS
Alpha-bungarotoxin (Bungarus multicinctus), sequence (P60615 whole entry, looked up): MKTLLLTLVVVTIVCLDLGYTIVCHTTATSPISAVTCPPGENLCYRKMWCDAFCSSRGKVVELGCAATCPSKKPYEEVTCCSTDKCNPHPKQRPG
Torsin-1A-interacting protein 1 (Homo sapiens), sequence (Q5JTV8 whole entry, looked up): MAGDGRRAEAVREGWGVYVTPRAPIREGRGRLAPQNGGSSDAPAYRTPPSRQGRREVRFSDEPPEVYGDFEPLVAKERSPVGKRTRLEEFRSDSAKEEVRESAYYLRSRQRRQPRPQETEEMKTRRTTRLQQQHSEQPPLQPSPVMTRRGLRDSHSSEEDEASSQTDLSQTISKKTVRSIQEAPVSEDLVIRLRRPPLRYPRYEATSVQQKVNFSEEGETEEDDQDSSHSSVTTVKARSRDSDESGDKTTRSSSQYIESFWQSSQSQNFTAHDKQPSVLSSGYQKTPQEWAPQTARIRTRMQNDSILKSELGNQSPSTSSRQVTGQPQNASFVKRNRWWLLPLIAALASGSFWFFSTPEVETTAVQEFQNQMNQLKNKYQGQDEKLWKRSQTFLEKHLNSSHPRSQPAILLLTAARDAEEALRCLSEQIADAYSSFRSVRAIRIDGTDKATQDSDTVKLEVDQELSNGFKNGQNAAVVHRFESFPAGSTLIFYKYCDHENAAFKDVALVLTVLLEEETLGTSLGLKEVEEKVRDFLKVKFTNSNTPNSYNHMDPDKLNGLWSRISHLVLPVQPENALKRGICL
Follistatin-related protein 3 (Homo sapiens), sequence (O95633 whole entry, looked up): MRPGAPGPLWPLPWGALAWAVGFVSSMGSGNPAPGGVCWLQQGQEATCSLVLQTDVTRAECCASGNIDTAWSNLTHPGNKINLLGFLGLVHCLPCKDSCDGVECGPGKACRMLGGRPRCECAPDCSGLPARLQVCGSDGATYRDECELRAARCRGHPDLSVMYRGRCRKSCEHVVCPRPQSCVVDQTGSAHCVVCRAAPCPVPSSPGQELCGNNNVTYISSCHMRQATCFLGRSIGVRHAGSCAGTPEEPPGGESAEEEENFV
Dickkopf-related protein 1 (Homo sapiens), sequence (O94907 whole entry, looked up): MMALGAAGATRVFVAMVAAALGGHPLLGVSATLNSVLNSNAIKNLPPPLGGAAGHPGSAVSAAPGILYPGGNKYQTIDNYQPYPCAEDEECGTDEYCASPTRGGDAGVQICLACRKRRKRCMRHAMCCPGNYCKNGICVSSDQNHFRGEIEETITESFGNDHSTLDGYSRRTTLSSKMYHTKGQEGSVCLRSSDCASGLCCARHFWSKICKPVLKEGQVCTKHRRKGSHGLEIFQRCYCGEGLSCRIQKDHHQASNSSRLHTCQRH

With `COC(=O)C1N=C(c2ccc(OCCCO)cc2)N(c2ccccc2)O1` (stereo not given), the composite z-score in assay [1] amounted to 1.05; in assay [2], 0.947; in [3], 1.11; in [5], 1.48; in [6] it was 1.22; in [7], 0.172. In addition, the composite z-score stood at 0.864 in assay [8]; 0.604 in assay [9]; 0.453 in assay [10]; 0.154 in [11]; 0.681 in assay [13]; 0.933 in assay [14]. In addition, the composite z-score in assay [15] is 0.576; in assay [16] it was -0.196; in assay [17], -0.0681; in [18], 0.438; in assay [19], 0.924; in assay [20] it was 2.07. Further, the figures for the z-score in assay [4] and in assay [12] were -0.155 (inactive) and -2.69, respectively.
As for `C=C(/C(=C/C[C@@H](OC(C)=O)c1ccc(OCCO)cc1)c1cc(C(=O)OC)ccc1OC)C(C)C`, the composite z-score is 1.28 in [1]; 0.0968 in assay [2]; 0.0396 in assay [3]; 1.08 in [5]; 0.263 in assay [6]; -0.461 in assay [7]. The composite z-score in assay [8] was 0.231; in assay [9], 0.328; in assay [10], 0.59; in assay [11], -0.544; in assay [13], 0.354; in [14] it was 0.0164. For the same molecule, the composite z-score in [15] is -0.258; in assay [16], -0.181; in assay [17], -0.0769; in assay [18], -0.237; in [19], 0.651; in assay [20] it was 1.31. Besides, the z-score in assay [4] is 0.0641 (inactive); in assay [12], -0.161.
As to `COCCCNC(=O)[C@@H]1c2ccccc2C(=O)N(C2Cc3ccccc3C2)[C@H]1c1ccc(CO)cc1`, the composite z-score in assay [1] came out at 0.122; in assay [2] it was 0.299; in [3], 0.186; in assay [5] it was 0.639; in [6], 1.04; in [7] it was 0.172. Besides, the composite z-score is 0.121 in assay [8]; 0.447 in assay [9]; 0.952 in [10]; 0.661 in assay [11]; 0.173 in assay [13]; -0.362 in assay [14]. The composite z-score in assay [15] was -0.518; in [16], -0.152; in assay [17], -0.229; in assay [18] it was -0.532; in assay [19], 0.685; in [20], -0.0047. Also, the z-score is 0.0141 (inactive) in assay [4] and -0.689 in [12].
For the molecule `C=C(CCCC)/C(=C/C[C@H](OC(C)=O)c1ccc(OCCO)cc1)c1cc(C(=O)OC)ccc1OC`, the composite z-score in assay [1] was 1.58; in assay [2], -0.131; in assay [3] it was 0.104; in assay [5] it was 1; in assay [6] it was 0.699; in assay [7] it was -0.616. The composite z-score in assay [8] was 0.613; in [9], -0.304; in assay [10] it was 0.562; in [11], 1.37; in [13], -0.399; in assay [14], 0.142. For the same molecule, the composite z-score in [15] was -0.212; in assay [16], 0.027; in assay [17], -0.221; in [18] it was -0.132; in assay [19], 0.405; in [20], 0.558. The figures for the z-score in assay [4] and in assay [12] were 0.0591 (inactive) and -1.69, respectively.
As for `COCCOC(=O)N1C(=O)[C@@]2(c3cc(C#CC4=CCCCC4)ccc31)[C@H](c1ccc(O)cc1)N1[C@H](c3ccccc3)[C@H](c3ccccc3)OC(=O)[C@H]1[C@@H]2C(=O)NC[C@H](O)c1ccccc1`, the composite z-score amounted to 0.535 in assay [1]; 0.0353 in [2]; 0.129 in assay [3]; 1.12 in assay [5]; 0.348 in [6]; 0.462 in [7]. Also, the composite z-score stood at 1.17 in assay [8]; 0.557 in assay [9]; 0.528 in [10]; 1.39 in assay [11]; 0.623 in [13]; 0.713 in assay [14]. In addition, the composite z-score in assay [15] was 0.135; in assay [16], 0.0324; in [17] it was 0.296; in [18] it was -0.614; in assay [19], 1.39; in assay [20], 0.791. Further, the z-score in [4] was -0.586 (inactive); in [12], -1.66.
